{"source": "paper PMC7819943", "about": "“Rice protein-binding microarrays: a tool to detect cis-acting elements near promoter regions in rice”", "note": "Whole data set: some 68,000 sequences, median “fluorescence intensity (a.u.)” near 9,100, cut for the highest 2% near 16,000. Many of the other results were omitted from the sample, so the highest values are more common in it than they were."}
{"target": "OsWRKY34 (Oryza sativa, UniProt Q0JBA9 1-250)", "sequence (Q0JBA9 entry or part of it)": "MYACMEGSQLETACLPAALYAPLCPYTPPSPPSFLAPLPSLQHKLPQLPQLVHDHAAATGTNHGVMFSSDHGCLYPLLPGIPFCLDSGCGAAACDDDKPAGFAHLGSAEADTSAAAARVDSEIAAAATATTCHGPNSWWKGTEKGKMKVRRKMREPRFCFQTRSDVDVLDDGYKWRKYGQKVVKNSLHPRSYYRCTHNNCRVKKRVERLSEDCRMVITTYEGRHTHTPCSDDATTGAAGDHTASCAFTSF", "test": "protein-binding microarray (RPBM); PBS, 2% BSA, 51.3 ng/ul salmon testes DNA, 50 uM zinc acetate, 200 nM TF, 25 C, 1 h; high values mean tight binding", "conditions": "protein: recombinant; tags: N-terminal polyhistidine and DsRed monomer fusion (pET32a); label: CyDye5-dUTP incorporated in the synthesized complementary strand; 3' TTTTT single-stranded linker to array surface; dsDNA, one strand shown", "procedure,_shortened": "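An Axon 4000B scanner gave the binding signal as per-feature fluorescence intensity in arbitrary units. This followed washing of a custom Agilent array that had been incubated for 1 h at 25 °C with 200 nM protein in PBS, 2% BSA, salmon testes DNA and 50 µM zinc acetate. The proteins were transcription factors fused at the N-terminus to polyhistidine and DsRed, expressed in E. coli BL21-CodonPlus and purified on Ni–NTA.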"}
{"sequence": "GGCTTTTGGTTTCTTGGTGGTTGTGGATTTTTTTTTTTTGCGGAGTCACCTAGTGCAG", "binding signal": "12300 fluorescence intensity (a.u.)"}
{"sequence": "GCAGCGCTCGTCTCTCTCTGTCTCTCCACTCTCTTCTCTCCGGAGTCACCTAGTGCAG", "binding signal": "10100 fluorescence intensity (a.u.)"}
{"sequence": "GCGCTGTCAGTGTGTGGGTGGTAGTATATTTTTTTCTTTTCGGAGTCACCTAGTGCAG", "binding signal": "12500 fluorescence intensity (a.u.)"}
{"sequence": "TAGATAACGTCATTGACTTTTTCTCACATATTTGACCATTCGGAGTCACCTAGTGCAG", "binding signal": "12400 fluorescence intensity (a.u.)"}
{"sequence": "ATATATATATATATATATATACATACATATACACACACACCGGAGTCACCTAGTGCAG", "binding signal": "8050 fluorescence intensity (a.u.)"}
{"sequence": "ATCCTATATTTGTTGCAGTTCATTCATTTCATCACCAGTTCGGAGTCACCTAGTGCAG", "binding signal": "8840 fluorescence intensity (a.u.)"}
{"sequence": "AGGCGGCGGGGTGGCGGTGGTGGTGGTGGTGGTGGTGATGCGGAGTCACCTAGTGCAG", "binding signal": "19000 fluorescence intensity (a.u.)"}
{"sequence": "AGATGACGCCATTGACTTTTTCTCACATGTTTGACCATTCCGGAGTCACCTAGTGCAG", "binding signal": "15800 fluorescence intensity (a.u.)"}
{"sequence": "CTGCCGGCTGCTCAATTTATTCCCTTGCTGTTTCATTTCGCGGAGTCACCTAGTGCAG", "binding signal": "45500 fluorescence intensity (a.u.)"}
{"sequence": "GTGGGTGGGTTTGGAGTTTGGACTGTTTAGGGCCTTTTGACGGAGTCACCTAGTGCAG", "binding signal": "23300 fluorescence intensity (a.u.)"}
{"sequence": "GGGGAGGTGGAGATGAGATGAGGCGGCGGGGTGGCGGTGGCGGAGTCACCTAGTGCAG", "binding signal": "13700 fluorescence intensity (a.u.)"}
{"sequence": "ATCTTTTCCGCTGTTGCTGCTCCTCCTTTCTCGCTCTCGCCGGAGTCACCTAGTGCAG", "binding signal": "9750 fluorescence intensity (a.u.)"}
{"sequence": "ATCCGTTGCCCTCGCTCCTATAACTGCGTTGACATGTCGCCGGAGTCACCTAGTGCAG", "binding signal": "9550 fluorescence intensity (a.u.)"}
{"sequence": "GGTGCTTGTTTAATCAAAGCTTGCTATTTGGTACTTTTTTCGGAGTCACCTAGTGCAG", "binding signal": "8940 fluorescence intensity (a.u.)"}
{"sequence": "AGATTTGACTATCCTGCTGGAATCCGGTAACAATTTTTCACGGAGTCACCTAGTGCAG", "binding signal": "9560 fluorescence intensity (a.u.)"}
{"sequence": "GTTCCAGCTTCATGCATGCACACACACAGTAGCTCGTGCTCGGAGTCACCTAGTGCAG", "binding signal": "29300 fluorescence intensity (a.u.)"}
{"sequence": "TTGACTTTTTAACCAACGTTTGACTATTCGTCTTATTCAACGGAGTCACCTAGTGCAG", "binding signal": "10100 fluorescence intensity (a.u.)"}
{"sequence": "TTGCTCTCCTCTCTGGATTGATGTGTTCGTTTGGCCATTCCGGAGTCACCTAGTGCAG", "binding signal": "8940 fluorescence intensity (a.u.)"}
{"sequence": "CCCGTTGACCCAAATTTTCGTTCTCCTCACCGAGTATAGTCGGAGTCACCTAGTGCAG", "binding signal": "17200 fluorescence intensity (a.u.)"}
{"sequence": "ATATATATATATATATATATAGACGTATTCCTGTATCCGCCGGAGTCACCTAGTGCAG", "binding signal": "21000 fluorescence intensity (a.u.)"}
{"sequence": "AACAGTGGTATCGTTGTGTAGGGGTGGGCTGGCAAAAAGACGGAGTCACCTAGTGCAG", "binding signal": "20000 fluorescence intensity (a.u.)"}
{"sequence": "ATTTTCTACTCTTTTGGTCCCACTAGTCATAGACTCTTTTCGGAGTCACCTAGTGCAG", "binding signal": "10800 fluorescence intensity (a.u.)"}
{"sequence": "ATGTGTGACTTGTCTTTTTAATTTTTTTTTTAATTTTTTTCGGAGTCACCTAGTGCAG", "binding signal": "9610 fluorescence intensity (a.u.)"}
{"sequence": "GATGCATTTTTGTCTGGGCGTTGTCCTTGTGGAAGCATCTCGGAGTCACCTAGTGCAG", "binding signal": "10000 fluorescence intensity (a.u.)"}
{"sequence": "TGCACTTCTCCACTTCACTCCTCGTCTCTTGCCGTCTTTTCGGAGTCACCTAGTGCAG", "binding signal": "13200 fluorescence intensity (a.u.)"}
{"sequence": "GTCACCATCAAAATAGCTTCATATCTTCCCTGGAAATTTTCGGAGTCACCTAGTGCAG", "binding signal": "8160 fluorescence intensity (a.u.)"}
{"sequence": "GCTTGCTTGCTTGTTGCTTCCATTCCATTCCATTCCACACCGGAGTCACCTAGTGCAG", "binding signal": "10400 fluorescence intensity (a.u.)"}
{"sequence": "AGCACCGGTGGCAGCGGCGGACCGTGGAGGGAGGGAGGGGCGGAGTCACCTAGTGCAG", "binding signal": "9770 fluorescence intensity (a.u.)"}
{"sequence": "CTTGGAGGTGGTTCAGGTGGAGGCGGCGGTCTCGGAGGTGCGGAGTCACCTAGTGCAG", "binding signal": "9240 fluorescence intensity (a.u.)"}
{"sequence": "TTTAGCTTAACTTATTACGATTATGGCTGTGTTTAGTTTCCGGAGTCACCTAGTGCAG", "binding signal": "9160 fluorescence intensity (a.u.)"}
{"sequence": "CAGTGTAGGGGAGAGAGAGAGAGAGTGGGGTAGAGGGATGCGGAGTCACCTAGTGCAG", "binding signal": "8980 fluorescence intensity (a.u.)"}
{"sequence": "CCTTAATGCTCGAGATATACTAATACTACTCCCTTTGTTTCGGAGTCACCTAGTGCAG", "binding signal": "10400 fluorescence intensity (a.u.)"}
{"sequence": "TATATTTTCTTCTTCGTCACGATCGATGGGATTTTTATTTCGGAGTCACCTAGTGCAG", "binding signal": "9040 fluorescence intensity (a.u.)"}
{"sequence": "GGGATTTTGTGTTTTTGGTTTTTCTGGAGGGTGCAGAAGGCGGAGTCACCTAGTGCAG", "binding signal": "14700 fluorescence intensity (a.u.)"}
{"sequence": "GAGAGAGGAAGAACAGTACGTGTCTAGGGGCATTTTGGTACGGAGTCACCTAGTGCAG", "binding signal": "9700 fluorescence intensity (a.u.)"}
{"sequence": "AGTAGCAGCAGCAGCAGCAGGCAGGAGGGAGTGGGTTTGTCGGAGTCACCTAGTGCAG", "binding signal": "9600 fluorescence intensity (a.u.)"}
{"sequence": "GTAGTTTTTTTCCTAGTTTCAGTTTTTGTTTTGCTTTTTTCGGAGTCACCTAGTGCAG", "binding signal": "11200 fluorescence intensity (a.u.)"}
{"sequence": "AACGTACTAATGCATGACACCGTTGACTTTTTTTCAACGTCGGAGTCACCTAGTGCAG", "binding signal": "40400 fluorescence intensity (a.u.)"}
{"sequence": "AAACTGCACTACTTTATCTTGGTTGTCTTTAGCATAAGAACGGAGTCACCTAGTGCAG", "binding signal": "12100 fluorescence intensity (a.u.)"}
{"sequence": "GACAATTTCTTTTTCCGATGGGATTTTAGTTTTTTGTTTTCGGAGTCACCTAGTGCAG", "binding signal": "9700 fluorescence intensity (a.u.)"}
{"sequence": "ACTTGTCCTTGATCCTGCCCCACTTCGGATTGTCAATCGACGGAGTCACCTAGTGCAG", "binding signal": "8730 fluorescence intensity (a.u.)"}
{"sequence": "GTGACCCAACATTCAGATTCATCTTTTTTTTTCACCTTCTCGGAGTCACCTAGTGCAG", "binding signal": "11300 fluorescence intensity (a.u.)"}
{"sequence": "TGGTTTGGTTGTGGTAGATCTTTTTTACTTATTGCTACCACGGAGTCACCTAGTGCAG", "binding signal": "15800 fluorescence intensity (a.u.)"}
{"sequence": "GCGGGCTGTTTTTTTCTTGCGGTTTGGTTTGGGATTTCTGCGGAGTCACCTAGTGCAG", "binding signal": "17400 fluorescence intensity (a.u.)"}
